CD40 NFkB inh – CD40 pathway inhibition in BL2 cells; BL2 NF-kB luciferase reporter, CD40L-induced, 4 h; 83,000 tested, 0.94% active; inhibition, % at 10 µM;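 active means mean inhibition of at least 50% with a set share of replicates also reaching that level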
Large screens that a line does not name were inactive; [ ] = another dose, or the depositor's remark. Many of the other results were omitted from the sample, so hits are more common in it than they were.

O=[N+]([O-])c1cccc(/C=C/c2ccccn2)c1	none
Nc1nc2ccccc2n1/N=C/c1ccc2c(c1)OCO2	none
CCS(=O)(=O)N1[C@H](C#N)[C@@H](c2ccc(C#CC(C)C)cc2)[C@H]1CO	none
Cc1cc(NC(=O)c2ccc(F)cc2)no1	none
N#C[C@H]1[C@@H](c2ccc(C#Cc3cccc(F)c3)cc2)[C@H](CO)N1C(=O)C1CCCC1	none
O=C(Nc1cccc(Cl)c1)N1[C@@H]2CNC[C@H]1C2c1ccc(/C=C/c2ccccc2)cc1 (some centres not stated)	none
O=C(C1CCCC1)N1CC(=O)N2[C@H](CO)[C@H](c3ccc(C#CCc4ccccc4)cc3)[C@H]2C1	CD40 NFkB inh 66.0
CCCNC(=O)N1[C@H](CO)[C@H](c2ccc(-c3cccc(OC)c3)cc2)[C@@H]1C#N	CD40 NFkB inh 68[25 µM]
CC[n+]1c(C)sc2cc(C)ccc21	CD40 NFkB inh 56
CO[C@@H]1CN(C)C(=O)c2ccc(NS(=O)(=O)c3cccc(Cl)c3)cc2OC[C@@H](C)N(C(=O)Cc2cccnc2)C[C@H]1C	none
O=C(O)CCC/C=C/CC1COC(C(F)(F)F)OC1c1ccccc1O (configuration not stated)	none
N#C[C@@H]1[C@@H](c2ccc(C#Cc3ccc(F)cc3)cc2)[C@H](CO)N1C(=O)C1CCC1	none
COc1cccc(S(=O)(=O)N(C)C[C@H]2OCc3ccccc3-c3c(n(C)c4ccccc34)C(=O)N([C@@H](C)CO)C[C@@H]2C)c1	CD40 NFkB inh 59.3[25 µM]
O=C(C1CCOCC1)N1C[C@@H]2[C@H](c3ccccc31)[C@H](CO)N2Cc1ccc(Cl)cc1	none
C[C@@H]1CN(C)C(=O)c2cccc(NS(C)(=O)=O)c2O[C@H]1CN(C)C	none
CC(C)NC(=O)N1C[C@H]2[C@@H](c3ccccc31)[C@@H](CO)N2C(=O)Nc1ccccc1	none
C[C@H]1CN(C)C(=O)Cc2cc(NS(C)(=O)=O)ccc2O[C@H]1CN(C)C	none
Cc1nc(N2[C@H](C#N)[C@H](c3ccccc3)[C@H]2CO)sc1C	none
CC(=O)Nc1ccc2c(c1)CC(=O)N(C)C[C@@H](C)[C@@H](CN(C)C(C)=O)O2	none
O=C1CCCc2cnnn2COC[C@H](Cc2ccccc2)N1	none
COc1ccc(CN=C2NN=C(c3cccc(OC)c3)CS2)cc1	none
Cc1nc(N2CCN(C(=O)c3ccco3)CC2)c(C#N)c2c1CCCC2	none
COc1ccc(C(=O)ON=C2CCN(C)CC2)cc1	none
C[C@H]1CN([C@@H](C)CO)C(=O)c2ccccc2-c2ccccc2CO[C@H]1CN(C)C(=O)CCC(F)(F)F	none
N#C[C@H]1[C@H](c2ccc(C#Cc3cccc(F)c3)cc2)[C@@H](CO)N1C(=O)C1CCC1	CD40 NFkB inh 55
COCC#Cc1ccc([C@@H]2[C@H](CO)N3C(=O)CN(C(=O)Nc4ccccc4F)C[C@@H]23)cc1	none
COc1ccc(C(=O)NC2c3ccccc3-c3ccccc32)cc1	none
CC(=O)N(C)C[C@H]1Oc2ccc(N(C)C)cc2CC(=O)N(C)C[C@H]1C	none
O=C(C1COc2ccccc2O1)N1CCN(c2nc3ccc([N+](=O)[O-])cc3s2)CC1 (configuration not stated)	none
COc1cccc(-c2ccc([C@H]3[C@H](CO)N4C(=O)CN(C(=O)C5CCCC5)C[C@@H]34)cc2)c1	none
CN1c2ccc(-c3cccc(F)c3)cc2[C@@H]2[C@@H](CCN2C(=O)C2CCC2)[C@H]1CO	none
Cc1onc(-c2ccccc2)c1-c1nc2ccccc2c(=O)o1	CD40 NFkB inh 56.1
CN1C(=O)c2cc(NC(=O)c3ccc(F)c(F)c3)ccc2OC[C@H]2O[C@@H](CC(=O)Nc3ccc4c(c3)COC4)CC[C@@H]21	none
CCC(=O)N(C)C[C@H]1N[C@@H](CO)[C@H]1c1ccc(-c2cccc(C#N)c2)cc1	none
O=C(C1CCC1)N1C[C@@H]2[C@H](c3ccccc31)[C@H](CO)N2S(=O)(=O)c1ccccc1	none
CCN(CC)c1ccc2nc3ccc(N)cc3[n+](-c3ccccc3)c2c1	CD40 NFkB inh 88
CCCN(C)C[C@@H]1OCc2cnnn2CCCC(=O)N([C@@H](C)CO)C[C@@H]1C	none
CCOC(=O)C1CCCN(CCC(C)c2ccccc2)C1 (configuration not stated)	none
C[C@@H]1CN([C@H](C)CO)C(=O)c2c(c3ccccc3n2C)-c2ccccc2CO[C@@H]1CN(C)C(=O)c1cc(Cl)cc(Cl)c1	CD40 NFkB inh 59.9[25 µM]
C[C@H]1CN([C@@H](C)CO)C(=O)c2c(c3ccccc3n2C)-c2ccccc2CO[C@@H]1CN(C)C(=O)c1cc(Cl)cc(Cl)c1	none
CN1c2ccc(-c3cccc(F)c3)cc2[C@@H]2[C@@H](CCN2C(=O)C2CC2)[C@H]1CO	none
